Active and inactive are the calls of the source. The calls were made as follows: active = hit-call score of the fitted dose curve at least 0.9, where 1 is the maximum; inactive = score below 0.9.
Assay: ATG_VDRE_CIS: Attagene CIS-FACTORIAL HepG2 Assay for human Vitamin D Receptor Element (VDRE) (AID 2282968)
Conditions: HepG2 VDRE cis-reporter transcription, actives raise or lower the signal
Procedure: ATG_CIS is a cell-based, multiplexed-readout assay that uses HepG2, a human liver cell line, with measurements taken at 24 hours after chemical dosing in a 24-well plate.ATG_VDRE_CIS is one of 52 assay component(s) measured or calculated from the ATG_CIS assay. It is designed to make measurements of mRNA induction, a form of inducible reporter, as detected with fluorescence intensity signals by Reverse transcription polymerase chain reaction (RT-PCR) and Capillary electrophoresis technology.Data from the assay component ATG_VDRE_CIS was analyzed into 1 assay endpoint. This assay endpoint, ATG_VDRE_CIS, was analyzed with bidirectional fitting relative to DMSO as the negative control and baseline of activity. Using a type of inducible reporter, measures of mRNA for gain or loss-of-signal activity can be used to understand the reporter gene at the transcription factor-level as they relate to the gene VDR. Furthermore, this assay endpoint can be referred to as a primary readout, because this assay has produced multiple assay endpoints where this one serves a reporter gene function. To generalize the intended target to other relatable targets, this assay endpoint is annotated to the nuclear receptor intended target family, where the subfamily is non-steroidal.
Human liver HepG2 cells are transiently transfected with multiple reporter transcription units (MRTUs) in 6-well plates using FuGene 6 reagent (Roche; 3 ml FuGene/1 mg DNA). The MRTU constructs are regulated by a cis-regulating element (promoter). […] A major difference between the CIS and TRANS system is that in CIS activities of endogenous TFs are measured, whereas the TRANS assay evaluates changes in activities of exogenous, chimeric NR-Gal4 proteins. […] At the end of 24 hour incubation, total RNA was isolated using TriZol reagent (Invitrogen). The isolated RNA is then reverse-transcribed using oligo(dT) primer and Mo-MLV reverse transcriptase (Invitrogen) with DNAse I (Ambion) treatment for 30 min. The one-tenth of the produced cDNA was amplified by PCR using Taq DNA polymerase (Invitrogen) and two reporter sequence-specific primers. The PCR products were fluorescently labeled by primer extension with 6-arboxyfluorescein (6-FAM) 5'-labeled reporter sequence-specific primer (2 min at 95 C, 20 s at 68 C and 10 min at 72 C) and these products were digested with 5U of HpaI (New England Biolabs) for 2h at 37 C. The fragments were purified using Qiaquick PCR columns (Qiagen), analyzed on an ABI 3130xL genetic analyzer (Applied Biosystems) with peak positions identified by using a set of X-rhodamine (ROX)-labeled MapMarker1000 molecular weight standards (BioVentures). The raw capillary electrophoresis data was processed using Attagraph software (Attagene).

outcome, inactive:
O=C(O)c1cc(Cl)cc([N+](=O)[O-])c1Cl
Cn1c(=O)[nH]c2ncn(C)c2c1=O
CCc1c(C(=O)O)c(=O)cnn1-c1ccc(Cl)cc1
CC(=O)NS(=O)(=O)c1ccc(N)cc1
CN(C)CCCN(C)C
CCCCCCCC/C=C\CCCCCCCC(=O)OCCO
CCCCCCC1(C)CCC(=O)O1 (stereo not given)
CC(=O)[C@@]1(O)CC[C@H]2[C@@H]3C[C@H](C)C4=CC(=O)C=C[C@]4(C)[C@@]3(F)[C@@H](O)C[C@@]21C
NC(CO)(CO)CO
c1c[nH]cn1
O=C1C=CC(=O)O1
CC(CC=O)CCCC(C)(C)O (stereo not given)
Cc1ccc2oc(=O)ccc2c1
Cc1cc(C)c(C)c(C)c1
C=C[C@](C)(O)CC[C@@H]1[C@@]2(C)CCCC(C)(C)[C@@H]2CC[C@@]1(C)O
O=S(=O)(O)c1cc(S(=O)(=O)O)c2ccc3c(S(=O)(=O)O)cc(S(=O)(=O)O)c4ccc1c2c43
NCCCN1CCN(CCCN)CC1
CCCCC(CC)COC(=O)c1ccccc1O (stereo not given)
CCCCCCCCCCOC(C)=O
CC1=NN(c2cc(S(=O)(=O)O)ccc2Cl)C(=O)C1N=Nc1ccccc1 (stereo not given)
CC(C)(Oc1ccc(C2CC2(Cl)Cl)cc1)C(=O)O (stereo not given)
O=c1n(CCO)c(=O)n(CCO)c(=O)n1CCO
CCC(C)C=O (stereo not given)
OCCN(CCO)c1ccccc1
NC(=O)c1ccccc1O
CCN(CC#N)c1cccc(C)c1
N=c1ccn2c(n1)O[C@H]1[C@H](O)[C@@H](CO)O[C@H]12
C=C(C)C(=O)OCC(C)C
CCCCOCCOC(=O)COc1nc(Cl)c(Cl)cc1Cl
N#CCc1ccc(Cl)cc1Cl
CC1(C)[C@H]2CC[C@]1(C)C(=O)C2
CCCCCCCCC(=O)OCC

AC50, active:
O=C(Nc1cccc(C(F)(F)F)c1)c1cc(Br)cc(Br)c1O 2.18 µM
CC/C=C\C/C=C\C/C=C\CCCCCCCC(=O)O 62.7 µM
CCOC(=O)c1ccccc1C(=C1C=C(Br)C(=O)C(Br)=C1)c1cc(Br)c(O)c(Br)c1 25.9 µM
CCOC(=O)c1ccc(N(C)C)cc1 65.8 µM
COc1ccc(C(Cl)=C(c2ccc(OC)cc2)c2ccc(OC)cc2)cc1 4.46 µM
Nc1ccc(N)c(Cl)c1 33.4 µM
O=C1c2ccccc2C(=O)C1c1nc2ccccc2c(Br)c1O 17.2 µM
COCc1c(C(C)C)nc(C(C)C)c(/C=C/[C@@H](O)C[C@@H](O)CC(=O)O)c1-c1ccc(F)cc1 2.34 µM

Reference: PubChem BioAssay (EPA / NIEHS)
